Dicer processing = human Dicer pre-microRNA cleavage inhibition | cat-ELCCA pre-miR-21 Dicer processing, chemiluminescence; active compounds read high | z-score at 25 µM | 47,000 tested, 6% active | AID 1347074; in the data active = z-score above about 3, passing the limit was not always enough;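 also: higher signal means more uncleaved substrate so more Dicer inhibition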
Each line names hits and unclear results; the compound was inactive in the other large screens. The full list was thinned out, with hits kept by preference.

Cc1cc(C)c(C(=O)Nc2ccccc2)c(CC(C)(C)C(=O)O)c1	Dicer processing 4.7
COc1ccc(C2CC(=O)C3=C(C2)Nc2nc4ccccc4n2C3c2ccco2)cc1 (stereo not drawn)	none
CC(C)NC(=O)c1scc(S(C)(=O)=O)c1Cl	none
COc1ccc(-c2nnc(SCCC(=O)O)o2)cc1	none
Cc1nc2ccccn2c1-c1csc(Nc2cccc(O)c2)n1	Dicer processing 6.5
O=C(CSc1nc2ccccc2nc1N1CCOCC1)Nc1cccc(Br)c1	Dicer processing 3.2
Cc1[nH]nc2c1C(c1ccc(Cl)cc1)C(C#N)=C(N)O2 (stereo not drawn)	none
Clc1cccc(Cl)c1-c1noc(-c2ccno2)n1	none
Cc1nnc(NC(=O)CSc2nnc3c(n2)[nH]c2ccccc23)s1	none
Cc1ccc(N/C=C(\C#N)S(=O)(=O)c2ccc(Cl)cc2)cc1	none
CC(=O)O[C@@H]1O[C@@H]2CO[C@@H](c3ccccc3)O[C@H]2[C@H](OC(C)=O)[C@H]1OC(C)=O	none
CCOC(=O)C1=C(C)N=C2SCCC(=O)N2C1c1ccc(C(C)(C)C)cc1 (stereo not drawn)	none
COC(=O)c1ccc(S(=O)(=O)Nc2ccc(N3CCOCC3)cc2)n1C	Dicer processing 3.58
c1ccc(Nc2nc(-c3cccs3)cs2)cc1	none
COC(=O)c1ccc(Cn2nc(C)c([N+](=O)[O-])c2C)o1	none
CC(=O)OC1c2cc(C)ccc2NC(c2ccccc2)C1(C)C (stereo not drawn)	none
COc1cccc(-c2nc(-c3cc4ccc(C)cc4[nH]c3=O)no2)c1	none
COc1cccc(-c2cnc(NCc3cc(Br)ccc3F)n2C)c1	none
N#Cc1c2c(c(N3CCOCC3)n3c1nc1ccccc13)CCC2	none
COc1ccccc1C(=O)n1nc(C)c(Sc2nnc(C(F)(F)F)n2C)c1C	none
CCOC(=O)c1cnc(C(F)(F)F)nc1Sc1n[nH]c(-c2cc(Cl)cc(Cl)c2)n1	none
COc1cc(-c2nc3c([nH]2)c(=O)n(C)c(=O)n3C)ccc1O	none
C=C(C(=O)O)C(O)CCCCOc1ccc(Cl)cc1 (stereo not drawn)	none
CCCc1cc(=O)[nH]c(SCc2ccc(C(=O)Oc3ccc(F)cc3F)cc2)n1	none
COc1ccc(S(=O)(=O)N2CCSC2c2ccccc2Cl)cc1 (stereo not drawn)	Dicer processing 3.3
COc1ccc(C2CC(=O)c3cnc4[nH]n(-c5ccccc5)c(=O)c4c3C2)cc1 (stereo not drawn)	none
CC(C)c1ccc(S(=O)(=O)N(C(=O)c2ccncc2)c2ccc3oc(=O)sc3c2)cc1	none
CC(=O)Nc1ccc2c(c1)[n+](C)c(C)n2-c1ccccc1	none
COC(=O)COc1c(C)[nH]ccc1=O	none
Cc1cc(C)n(CC(O)Cn2c(C)c(C)c3ccccc32)n1 (stereo not drawn)	none
Cn1c(-c2ccccc2)cccc1=O	Dicer processing 3.8
COC(=O)c1c(OC)cc(C)nc1C	none
CCOC(=O)c1cc(C)nc2ccc(Br)cc12	none
O=C1c2cc3ccccc3cc2C(=O)C1c1ccccc1	Dicer processing 4
CC1CCCCN1C(=O)C1c2ccccc2Oc2ccccc21 (stereo not drawn)	none
O=[N+]([O-])c1cc(F)ccc1-n1cccc1	none
N[C@@H](Cc1cnc[nH]1)C(=O)O	none
N#CC(Nc1ccc(C(F)(F)F)cc1)c1ccccc1 (stereo not drawn)	none
Cc1nnc(N2C(=O)c3oc4ccccc4c(=O)c3C2c2cccs2)s1 (stereo not drawn)	none
NCCc1nnc(SCc2ccccc2Cl)o1	none
CCOC(=O)c1cc(-c2ccccc2)n(-c2ccc(N3CCOCC3)cc2)c1C	Dicer processing 4.28
Cc1cc(NNC(=O)Nc2cccc(Cl)c2)nc2c1c(C)nn2C	none
COc1ccccc1-c1nc2ccccc2c(=O)o1	none
CC(C)CSc1nnc2[nH]c(=O)cc(N)n12	none
CC(C)(C)c1ccc(Cn2c(-c3nonc3N)nc3ccccc32)cc1	none
CCN(CC)S(=O)(=O)c1ccc(NC2=NS(=O)(=O)c3ccccc32)cc1	none
O=C(O)c1cc(Br)c(C(=O)O)cc1Br	none
CCCCCCSc1nnc2[nH]c(=O)cc(N)n12	Dicer processing 3.8
COC(=O)CCC(=O)c1oc2ccc(Br)cc2c1N	none
COc1ccc(C2C(C(=O)c3cccs3)=C(O)C(=O)N2c2nncs2)cc1 (stereo not drawn)	none
COC(=O)C1=C(Nc2ccccc2NS(=O)(=O)c2cn(C)cn2)CSC1	none
CC1CCc2c(sc3[nH]c(=O)n(-c4ccc(Cl)cc4)c(=O)c23)C1 (stereo not drawn)	none
COc1cc(C2c3c(oc4ccc(C)cc4c3=O)C(=O)N2Cc2ccc(F)cc2)ccc1O (stereo not drawn)	none
CC(c1ccccc1)n1c(C2CC(=O)N(c3ccccc3)C2)nc2ccccc21 (stereo not drawn)	Dicer processing 4.7
CC(C)(O)C#Cc1ccc(/C=N/O)cc1	none
CC1(C)SC(c2ccc(C3NC(C(=O)O)C(C)(C)S3)cc2)NC1C(=O)O (stereo not drawn)	none
CC(C)c1ccc(N2CC(C(=O)O)CC2=O)cc1 (stereo not drawn)	none
O=S(=O)(Nc1cccc2ccccc12)c1cccs1	none
COc1ccc(CCN2C(=O)c3cccc4c(Sc5ccccn5)ccc(c34)C2=O)cc1OC	none
COc1ccc(C2Oc3ccccc3C3CC(c4ccccc4O)=NN32)c(OC)c1 (stereo not drawn)	none
CCCC(=O)NCCc1c2n(c3ccc(OC)cc13)CCCc1ccccc1-2	none
COc1ccccc1N1CCN(C(=O)C2CCCCC2)CC1	none
O=C(O)c1ccccc1N1C(=O)C2C3c4ccccc4C(c4ccccc43)C2C1=O (stereo not drawn)	Dicer processing 4.62
CCn1nc(C)cc1-c1n[nH]c(=S)o1	none
Cn1nc(C(F)(F)F)c(-c2ccccc2)c1NS(C)(=O)=O	none
Cc1ccc(S(=O)(=O)Nc2nc(-c3ccc(C)c(Cl)c3)c(C)s2)cc1	Dicer processing 3.3
COc1ccc(C(=O)/C=C(\C(=O)c2ccccc2)c2ccccc2)cc1	none

From PubChem BioAssay
